In PubChem BioAssay:
Activity calls are given as the source filed them.

What was measured:
[1] = binders of probe aFSTL3 on microarray, primary screen, stem cell growth factor project, biochemical, small-molecule microarray, fluorescence 635/667 (AID 1064); details: higher = more signal;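 note: measures binding of the biotinylated anti-FSTL3 antibody to printed compounds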
[2] = binders from COS7 lysate, DM2A8 probe, primary screen, torsin A project, cell lysate, small-molecule microarray, fluorescence 635/667 (AID 1065); details: higher = more signal, COS7 lysate expressing mutant human TOR1A
[3] = binders of probe aFGF2 on microarray, primary screen, stem cell growth factor project, biochemical, small-molecule microarray, fluorescence 635/667 (AID 1067); details: higher = more signal;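 note: measures binding of biotinylated aFGF2 protein to printed compounds on slides; z-score merges feature fluorescence and signal-to-noise across triplicate slides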
[4] = binders of probe aFGF10 on microarray, primary screen, stem cell growth factor project, biochemical, small-molecule microarray, fluorescence 635/667 (AID 1071); details: higher = more signal;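 note: score merges 667 nm spot intensity and signal to noise from triplicate slides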
[5] = biological target: Neurogenic locus notch homolog protein 2 (Homo sapiens) (UniProt Q04721); assay: Notch2 binders on small-molecule microarrays, primary screen, biochemical, small-molecule microarray, 635 nm fluorescence, stem cell growth factors (AID 1073); details: Notch2 binding, higher = more signal
[6] = biological target: Pro-neuregulin-1, membrane-bound isoform (Homo sapiens) (UniProt Q02297); assay: NRG1 binders on small-molecule microarrays, primary screen, psychiatric disease protein project, biochemical, small-molecule microarray, fluorescence 635/667 (AID 1075); details: NRG1 binding, 635 nm fluorescence, higher = more signal;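 note: score combines 667 nm spot fluorescence with signal to noise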
Chain of Pro-neuregulin-1, membrane-bound isoform (Homo sapiens) (Q02297 whole entry, looked up, the tested form may be a part, canonical isoform): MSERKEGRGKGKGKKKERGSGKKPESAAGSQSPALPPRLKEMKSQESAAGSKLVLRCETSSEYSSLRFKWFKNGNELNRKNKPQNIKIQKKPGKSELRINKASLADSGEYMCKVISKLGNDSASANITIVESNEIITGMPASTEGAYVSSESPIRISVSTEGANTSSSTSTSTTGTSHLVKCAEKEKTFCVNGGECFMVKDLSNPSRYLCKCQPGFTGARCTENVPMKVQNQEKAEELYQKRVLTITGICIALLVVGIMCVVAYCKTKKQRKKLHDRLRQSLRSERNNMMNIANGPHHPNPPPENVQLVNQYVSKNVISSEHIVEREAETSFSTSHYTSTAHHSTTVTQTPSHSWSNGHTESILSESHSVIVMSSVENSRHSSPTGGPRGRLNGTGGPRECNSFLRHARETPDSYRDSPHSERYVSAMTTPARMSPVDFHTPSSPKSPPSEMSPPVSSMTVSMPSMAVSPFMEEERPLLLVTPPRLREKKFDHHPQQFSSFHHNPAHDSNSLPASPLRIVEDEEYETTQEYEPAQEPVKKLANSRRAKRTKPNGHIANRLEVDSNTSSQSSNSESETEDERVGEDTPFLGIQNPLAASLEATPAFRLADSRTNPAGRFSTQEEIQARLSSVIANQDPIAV

[7] = test system: Neuregulin-1 EGF-like domain; assay: binders of neuregulin-1 EGF-like domain, primary screen, biochemical, small-molecule microarray, 635 nm fluorescence (AID 1081); details: small-molecule microarray binding, higher = more signal;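 note: binding of the protein to compounds printed on small-molecule microarray slides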
[8] = FRG1 promoter luciferase signal modulators, primary screen, FRG1 inhibition for FSHD, cell-based, C2C12 myotubes, firefly/Renilla luciferase, luminescence (AID 1084); details: higher = more signal, called active from +8 up or from −8 down
[9] = binders of probe aFST on microarray, primary screen, stem cell growth factor project, biochemical, small-molecule microarray, fluorescence 635/667 (AID 1086); details: higher = more signal;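 note: score merges 667 nm fluorescence with signal-to-noise of each printed compound spot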
[10] = binders of probe aHhip on microarray, primary screen, stem cell growth factor project, biochemical, small-molecule microarray, fluorescence 635/667 (AID 1087); details: higher = more signal;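 note: score merges spot fluorescence at 667nm with spot signal to noise ratio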
[11] = test system: PRMT1 (protein arginine N-methyltransferase 1); assay: PRMT1 binders on small-molecule microarrays, primary screen, biochemical, small-molecule microarray, 635 nm fluorescence (AID 1088); details: small-molecule microarray binding, higher = more signal;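 note: binding of Prmt1 protein to compounds spotted on small-molecule microarray slides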
[12] = yeast growth modulation, basal conditions, primary screen, YJM789 clinical isolate, OD600, 24 h (AID 1089);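 note: growth of clinical yeast isolate S. cerevisiae YJM 789 seeded 1000 cells per well; test concentration not given here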; details: S. cerevisiae YJM789 growth, higher = more signal, called active from +8 up or from −8 down
[13] = fission yeast growth modulation, primary screen, strain 972, OD600, 24 h, no modulator (AID 1090);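 note: basal condition with compound alone and no growth modifier present; test concentration not given here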; details: S. pombe 972 growth, higher = more signal, called active from +8 up or from −8 down
[14] = S. cerevisiae growth modulation with rapamycin, primary screen, strain BY4716, OD600, 96 h (AID 1091); details: higher = more signal, called active from +8 up or from −8 down; note: test concentration not given here
[15] = biological target: Torsin-1A-interacting protein 2 (Homo sapiens) (UniProt Q8NFQ8); assay: LULL1 binders on small-molecule microarray, primary screen, cell lysate, human LULL1 lysate, 635/667 nm fluorescence (AID 1092); details: hLULL1 lysate binding, 635 nm fluorescence, higher = more signal;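 note: probe is lysate of COS7 cells overexpressing human LULL1; score merges per-feature 667 nm fluorescence with signal-to-noise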
Chain of Torsin-1A-interacting protein 2 (Homo sapiens) (Q8NFQ8 whole entry, looked up): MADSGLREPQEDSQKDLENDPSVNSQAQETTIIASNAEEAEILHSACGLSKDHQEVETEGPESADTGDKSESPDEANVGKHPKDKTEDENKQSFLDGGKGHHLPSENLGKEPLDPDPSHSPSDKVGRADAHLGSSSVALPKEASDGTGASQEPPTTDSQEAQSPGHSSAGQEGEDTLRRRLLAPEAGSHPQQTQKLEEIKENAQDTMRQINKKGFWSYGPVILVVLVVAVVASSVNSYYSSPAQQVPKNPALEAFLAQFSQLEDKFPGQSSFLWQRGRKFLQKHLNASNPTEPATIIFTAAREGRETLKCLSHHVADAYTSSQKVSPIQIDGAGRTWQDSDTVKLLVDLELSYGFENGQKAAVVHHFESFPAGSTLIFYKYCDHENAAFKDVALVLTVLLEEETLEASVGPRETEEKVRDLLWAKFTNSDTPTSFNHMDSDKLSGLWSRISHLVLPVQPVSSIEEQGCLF

[16] = E. coli growth modulation, two-sided OD650, primary screen, E. coli filamentation project, strain DRC41, 24 h (AID 1093); details: OD650, 24 h, higher = more signal, called active from +8 up or from −8 down;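 note: MC1000 strain lacking acrAB efflux and sulA so SOS filamentation is blocked; test concentration not given here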
[17] = small-molecule microarray binders of probe aLefty2, primary screen, biochemical, biotinylated probe, 635/667 nm fluorescence (AID 1094); details: higher = more signal;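 note: score merges spot fluorescence near 667 nm with spot signal-to-noise ratio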
[18] = test system: Noggin (protein binding on small-molecule microarray); assay: Noggin binders on small-molecule microarray, primary screen, biochemical, 635/667 nm fluorescence (AID 1095); details: 635 nm fluorescence, higher = more signal;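 note: score merges 667 nm feature fluorescence with signal to noise over triplicate slides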
[19] = biological target: Neurogenic locus notch homolog protein 3 (Homo sapiens) (UniProt Q9UM47); assay: NOTCH3 binders on small-molecule microarray, primary screen, biochemical, 635/667 nm fluorescence (AID 1096); details: NOTCH3 binding, 635 nm fluorescence, higher = more signal
Chain of Neurogenic locus notch homolog protein 3 (Homo sapiens) (Q9UM47 whole entry, looked up): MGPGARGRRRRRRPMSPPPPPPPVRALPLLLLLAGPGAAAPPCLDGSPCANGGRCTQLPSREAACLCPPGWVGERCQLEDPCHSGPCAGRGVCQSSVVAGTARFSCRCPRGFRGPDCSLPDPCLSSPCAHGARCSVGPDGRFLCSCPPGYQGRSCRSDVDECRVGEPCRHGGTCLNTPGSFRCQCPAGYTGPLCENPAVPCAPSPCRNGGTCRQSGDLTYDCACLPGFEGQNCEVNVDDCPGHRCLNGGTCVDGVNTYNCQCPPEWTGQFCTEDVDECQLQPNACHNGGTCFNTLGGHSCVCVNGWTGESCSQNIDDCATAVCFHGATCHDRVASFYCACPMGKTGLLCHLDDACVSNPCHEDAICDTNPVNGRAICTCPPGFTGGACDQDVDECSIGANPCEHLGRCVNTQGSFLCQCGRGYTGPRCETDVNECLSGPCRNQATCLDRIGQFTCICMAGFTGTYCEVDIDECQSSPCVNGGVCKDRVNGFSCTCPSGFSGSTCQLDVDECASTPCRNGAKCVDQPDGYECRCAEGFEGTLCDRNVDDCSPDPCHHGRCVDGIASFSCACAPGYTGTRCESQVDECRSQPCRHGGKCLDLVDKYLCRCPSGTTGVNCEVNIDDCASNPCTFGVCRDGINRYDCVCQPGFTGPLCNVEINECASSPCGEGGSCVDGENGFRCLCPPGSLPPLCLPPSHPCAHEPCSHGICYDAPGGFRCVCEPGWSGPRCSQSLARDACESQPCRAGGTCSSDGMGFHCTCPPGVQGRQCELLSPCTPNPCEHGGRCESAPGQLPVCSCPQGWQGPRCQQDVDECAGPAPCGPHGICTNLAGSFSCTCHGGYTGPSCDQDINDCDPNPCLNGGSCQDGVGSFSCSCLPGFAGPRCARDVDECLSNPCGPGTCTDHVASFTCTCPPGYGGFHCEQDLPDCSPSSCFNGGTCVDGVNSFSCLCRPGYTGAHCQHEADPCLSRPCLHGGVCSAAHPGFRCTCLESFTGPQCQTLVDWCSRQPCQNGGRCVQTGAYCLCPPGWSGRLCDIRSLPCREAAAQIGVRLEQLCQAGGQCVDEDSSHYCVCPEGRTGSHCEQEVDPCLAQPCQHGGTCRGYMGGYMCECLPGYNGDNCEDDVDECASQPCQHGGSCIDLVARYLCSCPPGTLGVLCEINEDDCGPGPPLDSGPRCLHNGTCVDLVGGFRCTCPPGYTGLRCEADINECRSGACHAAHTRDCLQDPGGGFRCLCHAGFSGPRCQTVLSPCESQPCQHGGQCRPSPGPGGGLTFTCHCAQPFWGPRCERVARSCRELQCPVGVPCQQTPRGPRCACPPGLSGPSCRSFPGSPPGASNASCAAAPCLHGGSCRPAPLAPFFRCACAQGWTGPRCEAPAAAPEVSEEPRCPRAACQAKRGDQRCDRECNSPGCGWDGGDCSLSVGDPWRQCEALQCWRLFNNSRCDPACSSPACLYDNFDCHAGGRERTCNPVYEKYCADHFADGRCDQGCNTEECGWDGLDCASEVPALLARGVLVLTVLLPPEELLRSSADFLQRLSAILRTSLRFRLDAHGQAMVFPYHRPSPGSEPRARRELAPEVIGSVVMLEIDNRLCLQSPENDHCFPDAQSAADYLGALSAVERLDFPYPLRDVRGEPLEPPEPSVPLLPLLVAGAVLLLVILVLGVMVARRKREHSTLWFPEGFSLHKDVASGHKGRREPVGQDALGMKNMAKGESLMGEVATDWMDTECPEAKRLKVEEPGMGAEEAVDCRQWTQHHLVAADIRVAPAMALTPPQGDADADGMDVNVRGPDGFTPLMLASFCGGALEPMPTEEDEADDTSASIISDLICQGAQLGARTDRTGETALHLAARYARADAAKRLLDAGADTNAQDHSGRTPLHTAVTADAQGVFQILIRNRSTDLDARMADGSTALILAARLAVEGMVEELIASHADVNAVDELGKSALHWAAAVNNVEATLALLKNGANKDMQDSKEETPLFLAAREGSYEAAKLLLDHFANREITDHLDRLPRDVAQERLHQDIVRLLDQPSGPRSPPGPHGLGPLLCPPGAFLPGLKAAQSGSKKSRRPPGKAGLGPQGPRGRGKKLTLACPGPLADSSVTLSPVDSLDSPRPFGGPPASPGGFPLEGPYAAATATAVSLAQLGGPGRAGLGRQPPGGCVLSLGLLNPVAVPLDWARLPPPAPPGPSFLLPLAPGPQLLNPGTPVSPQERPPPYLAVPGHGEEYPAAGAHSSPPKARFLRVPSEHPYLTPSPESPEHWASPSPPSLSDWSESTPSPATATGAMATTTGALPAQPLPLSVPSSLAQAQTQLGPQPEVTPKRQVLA

[20] = small-molecule microarray binders of probe aEGFR, primary screen, biochemical, biotinylated probe, 635/667 nm fluorescence (AID 1097); details: higher = more signal;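 note: probe is a biotinylated anti-EGFR antibody binding compounds printed on slides; score combines fluorescence near 667 nm and signal to noise of each spot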

SMILES	composite z-score [1]	composite z-score [2]	composite z-score [3]	composite z-score [4]	composite z-score [5]	composite z-score [6]	composite z-score [7]	z-score [8]	composite z-score [9]	composite z-score [10]	composite z-score [11]	z-score [12]	z-score [13]	z-score [14]	composite z-score [15]	z-score [16]	composite z-score [17]	composite z-score [18]	composite z-score [19]	composite z-score [20]
COC(=O)[C@H](C)NC(=O)CCC1CC(OC(=O)NCCc2ccc(F)cc2)CC2(CCCC(COC(=O)NCCc3ccccc3OC)O2)O1 (stereo not given in full)	-0.93	-0.328	-0.172	0.706	1.16	0.608	0.729	-0.0438 (inactive)	-0.0835	-0.361	1.11	0.522 (inactive)	0.89 (inactive)	0.896 (inactive)	1.16	-0.0328 (inactive)	-0.0916	0.452	1.09	0.104
CCOC(=O)[C@H](CC(C)C)NC(=O)CCC1CC(OC(=O)NCc2ccc3c(c2)OCO3)CC2(CCCC(COC(=O)NCCC(C)C)O2)O1 (stereo not given in full)	-0.495	-0.146	-0.119	0.01	-0.195	0.169	0.312	1.38 (inactive)	-0.11	-0.291	0.145	0.138 (inactive)	0.991 (inactive)	-0.511 (inactive)	-0.222	0.796 (inactive)	-0.193	0.482	0.24	-0.0828
COc1cccc([C@H](O)Cn2cc(-c3ccc(CON=C(C)C)cc3)nn2)c1	-0.131	0.173	-0.0138	0.0967	-0.193	-0.486	0.0451	-0.291 (inactive)	0.0775	-0.185	0.0112	-0.733 (inactive)	0.16 (inactive)	-0.625 (inactive)	-0.441	1.2 (inactive)	-0.0561	-0.197	-1.27	0.0709
COCOc1ccc(Br)cc1C(=O)C=Cc1ccc2c(c1)OCO2	-0.289	0.738	-0.0878	0.313	0.315	-0.302	-0.645	-2.06 (inactive)	0.13	-0.226	0.253	-0.827 (inactive)	-7.01 (inactive)	32.1 (active)	-0.57	0.368 (inactive)	-0.16	0.698	0.0871	-0.0834
C[C@H]1CC[C@@H](C(=O)O)N[C@@H]1c1ccc(C#Cc2ccccc2)cc1	-0.214	0.0872	0.0166	0.505	1.32	0.736	1.24	3.31 (inactive)	0.316	0.176	1.52	-26.4 (active)	-21.1 (active)	-3.15 (inactive)	1.78	0.161 (inactive)	-0.0615	0.875	1.09	0.0651
